CYP2C9 inhib: inhibitors of human CYP2C9 | P11712 | inhibition, % at 5 µM | 96,000 tested, 20% active | CYP2C9 Supersomes, luciferin-H conversion, luminescence;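 active = blocking of liver enzyme CYP2C9 beyond about 50% at 5 µM, limit read from the data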
Target sequence (P11712 whole entry, looked up): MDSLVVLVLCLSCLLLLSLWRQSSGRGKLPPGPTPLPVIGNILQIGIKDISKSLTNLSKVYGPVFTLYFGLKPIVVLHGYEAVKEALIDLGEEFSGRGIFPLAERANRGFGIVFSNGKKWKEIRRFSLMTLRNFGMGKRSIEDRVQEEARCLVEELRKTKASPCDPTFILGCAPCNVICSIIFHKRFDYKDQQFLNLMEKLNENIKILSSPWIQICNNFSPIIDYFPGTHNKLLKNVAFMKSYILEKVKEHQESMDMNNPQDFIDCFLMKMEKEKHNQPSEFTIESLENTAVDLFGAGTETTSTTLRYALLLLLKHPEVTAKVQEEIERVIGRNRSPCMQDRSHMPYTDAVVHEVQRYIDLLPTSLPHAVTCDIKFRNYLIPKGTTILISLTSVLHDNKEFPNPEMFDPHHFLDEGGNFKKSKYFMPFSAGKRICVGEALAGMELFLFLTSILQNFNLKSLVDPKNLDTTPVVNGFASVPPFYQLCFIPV
CYP2C19 inh: blocks human cytochrome P450 2C19; AID 778; 96,000 tested, 21% active; inhibition, % at 5 µM; P33261; CYP2C19 Supersomes, luciferin-H EGE luminescence, 30 min;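 active = CYP2C19 inhibition above a set limit at 5 µM in the primary screen, cut at about 50% in these data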
PostGolgi ctrl: growth of the yeast control strain, post-Golgi counter-screen | efflux-deficient yeast background strain, growth absorbance A615, 16 h | inhibition, % at 10 µM | 98,000 tested, 5% active
PostGolgi yeast: growth inhibition of a yeast mutant, post-Golgi transport screen | post-Golgi transport phenotypic cell assay | inhibition, % at 10 µM | 98,000 tested, 0.9% active;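 also: yeast cells grown in 1536-well plates; yeast grown about 18 h at 30C before absorbance read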
CYP2C19 act: cytochrome P450 2C19 (human) activation. recombinant CYP2C19, luciferin-H EGE luminescence; stronger effect = higher value; 0 = fully inhibited enzyme, 1 = untreated enzyme. activation factor at 5 µM. 96,000 tested, under 10 active;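 active = activation factor of at least 2 at 5 µM in the primary screen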
CYP2C9 activ: increases human cytochrome P450 2C9 activity. 96,000 tested, 1.4% active. recombinant CYP2C9, luciferin-H conversion, luminescence; stronger effect = higher value; factor 1 = untreated enzyme, 0 = blocked. P11712. activation factor at 5 µM. AID 1024;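 active = activation factor of 2 or more for CYP2C9 at a 5 µM dose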
A number is an active result; n = inactive; x = not tested or not shown. The list is not random: actives were taken first. Their share in the collection is about 32%. Rule as the data show it, unless noted: active = inhibition above about 30%; inactive = the rest.

SMILES | CYP2C9 inhib | CYP2C19 inh | PostGolgi ctrl | PostGolgi yeast | CYP2C19 act | CYP2C9 activ
Cc1ccc(C)c(NS(=O)(=O)c2cc(C(=O)N3CCc4ccccc4C3)ccc2Cl)c1 | 59 | n | 71 | 104 | n | n
CCCc1cc(=O)[nH]c(SCc2nc3ccccc3s2)n1 | n | n | n | n | n | n
CC(C)OP(=O)(OC(C)C)C(NC(=O)c1cccc([N+](=O)[O-])c1)C(N)=O (configuration not stated) | n | n | n | n | n | n
COc1ccc(S(=O)(=O)c2ccc(O)cc2)cc1 | n | 71 | n | n | n | 2.8
CCOC(=O)C1=C(C)N=C2SCCC(=O)N2C1c1ccc(C(=O)OC)cc1 (configuration not stated) | n | 68 | n | n | n | n
CCn1c2ccccc2c2nnc(SCC(=O)Nc3ncccn3)nc21 | n | n | n | n | n | n
O=C(O)CSc1nnc(-c2ccncc2)n1Cc1ccccc1 | n | n | n | n | n | n
CCNCCNC(=O)c1c(O)c2ccccc2n(CC)c1=O | n | n | 41 | n | n | n
CS(=O)(=O)N1CCN(C(=O)c2ccccc2F)CC1 | n | 57 | n | n | n | n
CCCCC1(C)OC(=O)C(=Cc2ccc(N(C)C)cc2)C(=O)O1 (configuration not stated) | n | n | 31 | n | n | n
CCOc1ccccc1NC(=O)/C=C/C(N)=O | n | n | n | n | n | n
N#CC(c1nc2ccccc2nc1N1CCCCC1)S(=O)(=O)c1ccc(Cl)cc1 (configuration not stated) | n | n | x | x | n | n
COC(=O)C(C(=O)OC)C(C[N+](=O)[O-])c1ccc(OC)cc1 (configuration not stated) | n | n | n | n | n | n
CCOC(=O)N1CCN(C(=O)c2ccc(C)c(S(=O)(=O)Nc3cccc(C)c3C)c2)CC1 | 98 | 54 | n | n | n | n
Nn1c(SCc2nc3ccccn3c2Br)nnc1-c1cccnc1 | n | n | n | n | n | 2.5
CCOc1ccc(-n2c(SCC(=O)Nc3ccc(OC)cc3OC)nc3c(c2=O)SCC3)cc1 | n | n | n | n | n | n
CNc1oc(-c2ccccc2Cl)nc1C#N | n | n | n | n | n | n
CCC(Oc1nc2ccccc2nc1-c1ccccc1NC(C)=O)C(=O)c1ccccc1 (configuration not stated) | 53 | n | n | n | n | n
CCOC(=O)N1CCN(c2ccc(Cl)c(Cl)c2)CC1 | n | n | n | n | n | n
CCc1nnc(NC(=O)CSc2nc(C3CCCCC3)nc3ccccc23)s1 | n | n | n | n | n | n
Nc1nc(OCC(F)(F)F)cc(Oc2ccccc2F)n1 | n | 58.6 | n | n | n | n
COc1ccc(N2C(C(C)=O)=NN(c3ccccc3)C2c2cccs2)cc1 (configuration not stated) | 56.0 | n | n | n | n | n
O=S(=O)(c1cccc2nsnc12)N1CCCC1 | x | x | n | n | x | x
CC1CC1C(=O)Nc1nc(-c2ccccc2)cs1 (configuration not stated) | n | n | n | n | n | n
CCOC(=O)c1c(NC(=O)c2nn(CC)cc2Br)sc(C)c1C | 76 | n | n | n | n | n
SMILES | CYP2C9 inhib | CYP2C19 inh | PostGolgi ctrl | PostGolgi yeast | CYP2C19 act | CYP2C9 activ
COC(=O)c1cc(COc2ccc3c4c(c(=O)oc3c2)CCCC4)c(C)o1 | n | n | n | n | n | n
Cc1ccc(CSCCNC(=O)CSCc2ccc([N+](=O)[O-])cc2)cc1 | 75 | 58 | n | n | n | n
COc1ccc2sc(NC(C)=O)nc2c1 | n | n | n | n | n | n
COc1ccc(/C=N/O)cc1COc1ccc(NC(C)=O)cc1 | x | x | n | n | x | x
O=C1CNC(=O)/C1=C\N1CCN(C(c2ccccc2)c2ccccc2)CC1 | n | n | n | n | n | n
O=C(CSc1nnc(-c2ccccn2)n1Cc1ccccc1)NC1CCCC1 | n | n | n | n | n | n
Cn1c(SCC(=O)n2c3c(c4ccccc42)CCCC3)nnc1-c1ccccc1 | n | 69 | 34 | n | n | 2
Nc1ccccc1SCC(=O)Nc1ccc(N2CCOCC2)cc1 | n | n | n | n | n | n
Cc1ccc(N2CCN(C(=O)CNS(=O)(=O)c3ccc(Br)s3)CC2C)cc1 (configuration not stated) | n | 52 | n | n | n | n
O=C(c1csc2c1CCCC2)N1CCN(c2cccc(C(F)(F)F)c2)CC1 | n | 65.2 | n | n | n | n
Cn1c(=O)n(Cc2ccc(Cl)cc2)c(=O)c2c1nc1n2CCN1Cc1ccco1 | n | n | n | n | n | n
Cc1ccc2sc(NC(=O)CSc3nc(C)cc(C)c3C#N)nc2c1 | 67.6 | 67.5 | n | n | n | n
O=C(Nc1ccn(Cc2c(F)c(F)cc(F)c2F)n1)c1cccc(Cn2cc([N+](=O)[O-])cn2)c1 | 82 | 73 | n | n | n | n
COc1ccc(NC(=O)Nc2ccc(C(=O)N3CCOCC3)cc2)cc1 | n | n | n | n | n | n
O=C1c2sc3nc4ccccc4n3c2C(=O)N1c1ccccc1Cl | 60 | n | n | n | n | n
CCOC(=O)N1CCN(S(=O)(=O)c2ccc(OC)c(Cl)c2Cl)CC1 | n | 99 | n | n | n | n
CCc1cccc2c(=O)c(C(=O)N3CCCCCC3)c[nH]c12 | n | n | n | n | n | n
CCOc1ccc(OCC(=O)Nc2ccc(S(=O)(=O)Nc3cc(C)nc(C)n3)cc2)cc1 | n | n | n | n | n | n
Cn1c(=O)c2cc(S(=O)(=O)Nc3ccc4c(c3)OCO4)ccc2n(C)c1=O | 85.0 | 84.4 | n | n | n | n
C=C(C)CSC1=C(C#N)C(c2ccccc2Cl)CC(=O)N1 (configuration not stated) | 70.2 | 58.2 | n | n | n | n
CCOc1ccc(-c2onc(C(F)(F)F)c2-c2cscn2)c(O)c1 | n | n | n | n | n | n
O=C(CSc1ncn[nH]1)Nc1ccc(Br)cc1F | n | 82 | n | n | n | n
Cc1ccc(Nc2nc(=O)c3cccnc3s2)cc1 | 82 | 94 | n | n | n | n
CC(C)COP(=O)(c1ccc(N(C)C)cc1)C(O)c1ccccn1 (configuration not stated) | n | 67 | n | n | n | n
O=C(NCCc1ccncc1)C12CC3CC(CC(C3)C1)C2 | n | 94 | n | n | n | n
CC1(C)SCC2C(=O)N3C(CSC3(C)C)C(=O)N21 (configuration not stated) | n | n | n | n | n | n
COc1ccc2c(c1)C(=O)N(c1ccccc1OC)C(=O)C2(C)C | 63 | 84 | n | n | n | n
CCOC(=O)Cn1nc(CC)c2ccccc2c1=O | n | n | n | n | n | n
CN(C1CCCCC1)S(=O)(=O)c1ccc(NC(=O)CCC(=O)O)cc1 | x | x | n | n | x | x
Cc1ccc(CNC(=O)CN2C(=O)C3(OCCCO3)c3ccccc32)cc1 | n | 62 | n | n | n | n
